# Measurements: PubChem BioAssay (Tox21)
# “And” between values parts separate entries of the source, which are not always exact repeats. Equal values may be shown once. Inconclusive results are not listed. The source made the active and inactive calls. The call rests on the fitted dose curve.
# Test: qHTS assay to identify small molecule antagonists of the sonic hedgehog signaling (Shh) pathway (AID 1259369); further: nearly all actives have a fitted effect of over 45% in size
# Conditions: NIH/3T3 Gli1-Luc reporter, Shh antagonist, luminescence 24 h; series mostly up to 92.4 µM; activity change, negative = inhibition: at the top concentration
# Outline: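 For antagonist detection, the reporter line received test compounds together with conditioned medium, incubated 24hr at 37 C, 5% CO2, then luminescence was recorded following 30min room-temperature luciferase reagent incubation.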
# On the % scale 0 is the no-effect control and ±100 the full control effect; potency means the concentration at half of the fitted maximal effect.
SMILES,Potency,"activity change, negative = inhibition"
Oc1cc(Cl)c(Cl)c(Cl)c1,13 µM (active),
NNC(=O)c1ccccc1,31.5 µM (active),
ClCCN1CCOCC1,,0.0967% (inactive)
Cc1cc(C)cc(OP(=O)(Oc2cc(C)cc(C)c2)Oc2cc(C)cc(C)c2)c1,,4.17% (inactive)
CC1(c2ccc(Oc3ccccc3)cc2)OC(=O)N(Nc2ccccc2)C1=O (centres undefined),6.15 µM (active),
O=C1NCN(c2ccccc2)C12CCN(CC1COc3ccccc3O1)CC2 (centres undefined),,-21.5% [at 42.5 µM] (inactive)
COc1ccc(OC)c(C=O)c1,,10.2% (inactive)
CCCN(CC)CC1COC2(CCC(C(C)(C)C)CC2)O1 (centres undefined),,5.31% (inactive)
C[C@]12CC[C@@H]3c4ccc(OC(=O)N(CCCl)CCCl)cc4CC[C@H]3[C@@H]1CC[C@@H]2O,,-3.12% [at 42.5 µM] (inactive)
C=CC(=O)N(C)C,,14.6% (inactive)
O=C(CCl)Nc1ccccc1,,-20.9% (inactive)
COc1cccc(C(=O)CCN[C@@H](C)[C@H](O)c2ccccc2)c1,23.7 µM (active),
CC1(C)[C@H](C(=O)O[C@H](C#N)c2cccc(Oc3ccccc3)c2)[C@@H]1/C=C(\Cl)C(F)(F)F,inactive,
Clc1ccc(C(c2ccccc2Cl)C(Cl)(Cl)Cl)cc1 (centres undefined),inactive,
CCC(C)c1cc([N+](=O)[O-])cc([N+](=O)[O-])c1OC(=O)C=C(C)C (centres undefined),9.69 µM (active),
CC(C)CCCCCOC(=O)c1ccccc1C(=O)OCCCCCC(C)C,17 µM (active),
CCc1ccccc1C,,1.64% (inactive)
Oc1ccc(C(c2ccc(O)cc2)(C(F)(F)F)C(F)(F)F)cc1,27.2 µM (active) and 19.3 µM (active),
Brc1c(Br)c(Br)c(Oc2c(Br)c(Br)c(Br)c(Br)c2Br)c(Br)c1Br,,16.8% [at 19 µM] (inactive)
